From PubChem BioAssay (NCATS)
Inconclusive results are not listed. The source made the active and inactive calls. Unless noted, the call rests on the fitted dose curve; in most records, active means well fitted curve in the direction sought with a large enough effect; inconclusive means small, poorly fitted or top-dose-only effect, or another doubt; inactive means no such curve, though single readings can be large; an effect the other way counts as inactive or inconclusive.

Key:
[1] = qHTS profiling for inhibitors of Plasmodium falciparum proliferation (AID 504749);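 further: 0% = DMSO vehicle and full inhibition = artemisinin control; nearly all actives have a fitted effect of over 60% in size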; details: P. falciparum in erythrocytes, SYBR Green DNA, 72 h
How it was run: (§1)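 SYBR Green fluorescence of parasite DNA, read after lysis and overnight dark incubation, measured growth over 72 h in erythrocyte culture at 0.3% parasitemia and 2.5% hematocrit. Data normalised to DMSO and 0.29 uM artemisinin, with plate-drift correction.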

3D7 = assay: as above; details: P. falciparum in erythrocytes, SYBR Green DNA, 72 h; series mostly up to 28.7 µM
How it was run: as §1

7G8 = assay: as above; details: P. falciparum in erythrocytes, SYBR Green DNA, 72 h; series mostly up to 28.7 µM
How it was run: as §1

AA1029 = assay: as above; details: P. falciparum in erythrocytes, SYBR Green DNA, 72 h; series mostly up to 28.7 µM
How it was run: as §1

AS120 = assay: as above; details: P. falciparum in erythrocytes, SYBR Green DNA, 72 h; series mostly up to 28.7 µM
How it was run: as §1

ATS189 = assay: as above; details: P. falciparum in erythrocytes, SYBR Green DNA, 72 h; series mostly up to 28.7 µM
How it was run: as §1

ATS95 = assay: as above; details: P. falciparum in erythrocytes, SYBR Green DNA, 72 h; series mostly up to 28.7 µM
How it was run: as §1

[2] = qHTS drug screen for cell cycle checkpoint inhibitors in PARPi-resistant BRCA-mutant ovarian cancer cell lines. (AID 1963452; calls by dose curve); details: PEO1/OlaR viability, CellTiter-Glo luminescence, 96 h, stronger effect = lower value
How it was run: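 PEO1, PEO4 and PEO1/OlaR ovarian cancer cells, 600 per well, exposed 96 h at 37C to a dilution series. Viability read by CellTiter-Glo luminescence, normalized to DMSO and empty wells; activity summarized as Z-AUC.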

[3] = biological target: Nuclear receptor subfamily 1 group I member 2 (Homo sapiens) (UniProt O75469); assay: Dual reporter qHTS for antagonist of Pregnane X Receptor (hPXR) against the NCATS DSHEA and TCM libraries: Luminescence Readout (AID 1920060); details: hPXR dual reporter cells, luciferase luminescence, antagonist mode; series mostly up to 40 µM;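 further: HepG2 cells carrying hPXR luciferase reporter stimulated with rifampicin at 2 µM; 0% is about no effect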
Source text: Assay Development and Screening Technology Laboratory (ADST)
National Center for Advancing Translational Sciences (NCATS), Rockville, MD
National Institute of Health (NIH), Bethesda, Maryland
Dietary Supplements and Natural Products have minor oversight of their safety and efficacy. We assembled a collection of Dietary Supplements and Natural Products (DSNP) as well as Traditional Chinese Medicinal (TCM) Plant extracts, which were screened against an in vitro panel of assays, including a liver cytochrome p450 enzyme panel, CAR/PXR signaling pathways, and P-gp transporter assays, to assess their activity. This pipeline facilitated the interrogation of Natural Product-Drug Interaction (NaPDI) through prominent metabolizing pathways. In addition, we compared the activity profiles of the DSNP/TCM substances with those of an approved drug collection. Many of the approved drugs have well-annotated mechanisms of action (MOA) while the MOAs for most of the DSNP and TCM samples remain unknown. Based on the premise that compounds with similar activity profiles tend to share similar targets or MOA, we clustered the library activity profiles to identify overlap with the NCATS Pharmaceutical Collection to predict the MOAs of the DSNP/TCM substances. Overall, we highlight four significant bioactivity profiles (measured by p-values) as examples of this prediction. To assess broad cytotoxicity, we employed screening against a HepG2 cell line. In addition, transporter-mediated drug interactions are utilized in the characterization of DDIs using a P-glycoprotein (P-gp) assays. To profile potential P-gp activity, a differential cell viability was measured against two cell lines: a parental KB-3-1 human cervical adenocarcinoma cell line and the drug-resistant subline KB-8-5-11 that overexpresses P-gp.
To this end, we profiled both collections for potential CAR and/or PXR activity, employing a previously published 1536-well qHTS assay.
[1] Lee TD, et al. A High-Throughput Screen of a Library of Therapeutics Identifies Cytotoxic Substrates of P-glycoprotein. Mol Pharmacol. Nov 2019;96(5):629-640. doi:10.1124/mol.119.115964
For PXR luciferase reporter gene assays, we used hPXR-LucHepG2cells provided by Dr. Taosheng Chen (Department of Chemical Biology and Therapeutics, St. Jude Children's Research Hospital). Cells were cultured in EMEM supplemented with 10% fetal bovine serum, 100U/mL penicillin and 100ug/mL streptomycin, and 500ug/mL of geneticin.
PROTOCOL TABLE (as described by Inglese J, Shamu CE and Guy RK. 2007)
SEQUENCE No. (e.g., 1, 2, 3, etc.); PARAMETER (e.g., Cells, Incubation, Reagent, etc.); VALUE; DESCRIPTION.
1; Cells; 5 uL; hPXR-LucHepG2; white solid-bottom Greiner plate. […]
8; Read; Fluorescence; ViewLux plate reader. […]
11; Read; Luminescence; ViewLux plate reader. […]

[4] = Dual reporter qHTS for antagonist of Pregnane X Receptor (hPXR) against the NCATS DSHEA and TCM libraries: Fluorescence Readout (AID 1920061); details: PXR dual reporter cells, antagonist mode; series mostly up to 40 µM; further: 0% is about no effect
How it was run: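 Antagonist mode: rifampicin 2 uM final co-added with compounds to hPXR-LucHepG2 cells for 24 h at 37C. Viability by CellTiter-Fluor, Ex/Em 405/540 nm, 1 h; reporter by ONE-Glo luminescence.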

[5] = at 28.7 µM (top of the series), parasite line A
[6] = at 28.7 µM (top of the series), parasite line B
[7] = at 12.8 µM (top of the series), parasite line A
[8] = at 12.8 µM (top of the series), parasite line B
[9] = measured here: PEO1 parental Z-AUC

Sequence of Nuclear receptor subfamily 1 group I member 2 (Homo sapiens) (O75469 whole entry, looked up): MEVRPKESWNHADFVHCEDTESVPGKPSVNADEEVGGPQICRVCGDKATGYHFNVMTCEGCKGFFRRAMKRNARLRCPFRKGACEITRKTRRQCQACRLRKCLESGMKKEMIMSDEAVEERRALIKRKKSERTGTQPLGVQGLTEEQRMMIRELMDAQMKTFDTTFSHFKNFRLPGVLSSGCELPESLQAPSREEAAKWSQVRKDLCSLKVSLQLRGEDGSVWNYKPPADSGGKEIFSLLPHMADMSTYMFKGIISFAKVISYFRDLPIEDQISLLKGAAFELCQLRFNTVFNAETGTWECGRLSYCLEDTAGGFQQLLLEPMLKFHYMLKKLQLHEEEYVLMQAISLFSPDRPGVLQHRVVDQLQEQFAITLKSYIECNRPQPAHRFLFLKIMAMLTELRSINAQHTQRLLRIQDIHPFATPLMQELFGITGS

O=C(O)c1ccc(OCCCOc2ccc(C(=O)O)cc2)cc1
inactive: activity, negative = inhibition [1, 5] 0.28% | activity, negative = inhibition [1, 6] 9.9% | Potency (3D7) | Potency (7G8) | Potency (AA1029) | Potency (AS120) | Potency (ATS189) | Potency (ATS95)

CCc1cccc(CC)c1NC(=O)CN(CC(=O)O)CC(=O)O
inactive: activity, negative = inhibition [1, 7] 1.37% | activity, negative = inhibition [1, 8] 6.7% | Potency (3D7) | Potency (7G8) | Potency (AA1029) | Potency (AS120) | Potency (ATS189) | Potency (ATS95)

NC(N)=NS(=O)(=O)c1ccc(N)cc1
inactive: activity, negative = inhibition [1, 7] 8.93% | activity, negative = inhibition [1, 8] 8.43% | Potency (3D7) | Potency (7G8) | Potency (AA1029) | Potency (AS120) | Potency (ATS189)

Cc1cc(C)nc(NS(=O)(=O)c2ccc(N)cc2)n1
inactive: activity, negative = inhibition [1, 5] 7.93% | activity, negative = inhibition [1, 6] 10.9% | Potency (3D7) | Potency (7G8) | Potency (AA1029) | Potency (AS120) | Potency (ATS189) | Potency (ATS95)

O=C(O)/C=C/c1ccc(Cn2ccnc2)cc1
inactive: Z-AUC [2] 1.62
1.73: Z-AUC [2, 9]
2.28: Z-AUC ([2]; measured here: PEO4 Z-AUC)

NC(=O)NC1NC(=O)NC1=O (stereo unspecified)
inactive: outcome [3] | outcome [4]

OC[C@@H](O)[C@@H](O)[C@H](O)[C@H](O)CO
-0.786: Z-AUC ([2]; measured here: PEO4 Z-AUC)
inactive: Z-AUC [2] -0.605 | activity, negative = inhibition [1, 5] 7.85% | activity, negative = inhibition [1, 6] 7.16% | Potency (3D7) | Potency (7G8) | Potency (AA1029) | Potency (AS120) | Potency (ATS189) | Potency (ATS95)
-0.476: Z-AUC [2, 9]

CCCCCOC(=O)Nc1nc(=O)n([C@@H]2O[C@H](C)[C@@H](O)[C@H]2O)cc1F
-0.448: Z-AUC ([2]; measured here: PEO4 Z-AUC)
inactive: Z-AUC [2] -0.294
-0.525: Z-AUC [2, 9]

Cc1cccc(Nc2ccccc2C(=O)O)c1C
inactive: activity, negative = inhibition [1, 5] -4.38% | activity, negative = inhibition [1, 6] 15.2% | Potency (3D7) | Potency (7G8) | Potency (AA1029) | Potency (AS120) | Potency (ATS189) | Potency (ATS95)

O=C(CN1CCNCC1)NC1CCCCC1
inactive: activity, negative = inhibition [1, 5] 3.68% | activity, negative = inhibition [1, 6] 4.23% | Potency (3D7) | Potency (7G8) | Potency (AA1029) | Potency (AS120) | Potency (ATS189) | Potency (ATS95)

COc1ccc(C(=O)NCc2ccc(OCCN(C)C)cc2)cc1OC
inactive: activity, negative = inhibition [1, 5] -0.299% | activity, negative = inhibition [1, 6] -0.981% | Potency (3D7) | Potency (7G8) | Potency (AA1029) | Potency (AS120) | Potency (ATS189) | Potency (ATS95)

Cn1c(=O)c2c(ncn2CCO)n(C)c1=O
inactive: activity, negative = inhibition [1, 5] 2.6% | activity, negative = inhibition [1, 6] -3.88% | Potency (3D7) | Potency (7G8) | Potency (AA1029) | Potency (AS120) | Potency (ATS189) | Potency (ATS95)

CC(O)CCCCn1c(=O)c2c(ncn2C)n(C)c1=O (stereo unspecified)
inactive: activity, negative = inhibition [1, 5] 9.1% | activity, negative = inhibition [1, 6] 4.96% | Potency (3D7) | Potency (7G8) | Potency (AA1029) | Potency (AS120) | Potency (ATS189) | Potency (ATS95)

Nc1ncnc2c1ncn2[C@@H]1O[C@H](COP(=O)(O)O)[C@@H](O)[C@H]1O
inactive: activity, negative = inhibition [1, 5] -10.7% | activity, negative = inhibition [1, 6] 4.33% | Potency (3D7) | Potency (7G8) | Potency (AA1029) | Potency (AS120) | Potency (ATS189) | Potency (ATS95)

C=CCNC(N)=S
inactive: activity, negative = inhibition [1, 5] 5.67% | activity, negative = inhibition [1, 6] -1.15% | Potency (3D7) | Potency (7G8) | Potency (AA1029) | Potency (AS120) | Potency (ATS189) | Potency (ATS95)

CC1CCc2cc(F)cc3c(=O)c(C(=O)O)cn1c23 (stereo unspecified)
inactive: activity, negative = inhibition [1, 5] -7.54% | activity, negative = inhibition [1, 6] 6.45% | Potency (3D7) | Potency (7G8) | Potency (AA1029) | Potency (AS120) | Potency (ATS189) | Potency (ATS95)

CC(CSC(=O)c1ccccc1)C(=O)N1C[C@@H](Sc2ccccc2)C[C@H]1C(=O)O (stereo partly specified)
inactive: activity, negative = inhibition [1, 5] 13% | activity, negative = inhibition [1, 6] 2.24% | Potency (3D7) | Potency (7G8) | Potency (AA1029) | Potency (AS120) | Potency (ATS189) | Potency (ATS95)

NCC1CCC(C(=O)Oc2ccc(CCC(=O)O)cc2)CC1 (stereo unspecified)
inactive: activity, negative = inhibition [1, 5] -0.969% | activity, negative = inhibition [1, 6] 4.31% | Potency (3D7) | Potency (7G8) | Potency (AA1029) | Potency (AS120) | Potency (ATS189) | Potency (ATS95)

O=C(O)c1ccc[n+]([O-])c1
inactive: activity, negative = inhibition [1, 5] -4.83% | activity, negative = inhibition [1, 6] 10.2% | Potency (3D7) | Potency (7G8) | Potency (AA1029) | Potency (AS120) | Potency (ATS189) | Potency (ATS95)

OCc1ccc(Cl)cc1Cl
inactive: activity, negative = inhibition [1, 5] -3.83% | activity, negative = inhibition [1, 6] -17.4% | Potency (3D7) | Potency (7G8) | Potency (AA1029) | Potency (AS120) | Potency (ATS189) | Potency (ATS95)

CCCCC1(COC(=O)CCC(=O)O)C(=O)N(c2ccccc2)N(c2ccccc2)C1=O
inactive: activity, negative = inhibition [1, 7] 7.36% | activity, negative = inhibition [1, 8] 2.05% | Potency (3D7) | Potency (7G8) | Potency (AA1029) | Potency (AS120) | Potency (ATS189) | Potency (ATS95)

CCOC(=O)c1cccnc1
inactive: activity, negative = inhibition [1, 5] 7.9% | activity, negative = inhibition [1, 6] 13.9% | Potency (3D7) | Potency (7G8) | Potency (AA1029) | Potency (AS120) | Potency (ATS189) | Potency (ATS95)

O=c1[nH]c2cc(C(F)(F)F)c(N3CCOCC3)cc2n(CP(=O)(O)O)c1=O
inactive: activity, negative = inhibition [1, 5] 11.3% | activity, negative = inhibition [1, 6] -0.254% | Potency (3D7) | Potency (7G8) | Potency (AA1029) | Potency (AS120) | Potency (ATS189) | Potency (ATS95)

CCCCCCCCCCCCCCCCC(C(=O)O)C(O)(CC(=O)O)C(=O)O (stereo unspecified)
inactive: activity, negative = inhibition [1, 5] 13.1% | activity, negative = inhibition [1, 6] 1.49% | Potency (3D7) | Potency (7G8) | Potency (AA1029) | Potency (AS120) | Potency (ATS189) | Potency (ATS95)

O=C(O)c1cc(=O)c2ccccc2o1
inactive: activity, negative = inhibition [1, 5] -22.1% | activity, negative = inhibition [1, 6] 5.99% | Potency (3D7) | Potency (7G8) | Potency (AA1029) | Potency (AS120) | Potency (ATS189) | Potency (ATS95)
